The results in this text go back to the supplement of paper PMC10849652.

Targets with a hit are over-represented here; the source holds about 7,900 in all. About 0.6% of all pairs of compound and target were hits.

UniProt Q96JB5, sequence (Q96JB5 whole entry, looked up): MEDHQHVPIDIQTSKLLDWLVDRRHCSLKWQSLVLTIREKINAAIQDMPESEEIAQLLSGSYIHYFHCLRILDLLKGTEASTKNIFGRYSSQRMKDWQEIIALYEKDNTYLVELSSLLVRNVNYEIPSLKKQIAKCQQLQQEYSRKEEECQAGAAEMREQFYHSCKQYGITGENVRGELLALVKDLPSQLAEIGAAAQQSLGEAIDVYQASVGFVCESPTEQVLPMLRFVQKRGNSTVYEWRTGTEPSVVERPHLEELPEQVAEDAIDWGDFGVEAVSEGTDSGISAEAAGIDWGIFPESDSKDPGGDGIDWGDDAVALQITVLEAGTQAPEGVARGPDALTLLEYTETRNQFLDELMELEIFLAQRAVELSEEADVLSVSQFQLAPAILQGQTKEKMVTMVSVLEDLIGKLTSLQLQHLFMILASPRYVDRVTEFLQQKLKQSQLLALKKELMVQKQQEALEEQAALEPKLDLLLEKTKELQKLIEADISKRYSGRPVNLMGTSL
UniProt O95628, sequence (O95628 whole entry, looked up): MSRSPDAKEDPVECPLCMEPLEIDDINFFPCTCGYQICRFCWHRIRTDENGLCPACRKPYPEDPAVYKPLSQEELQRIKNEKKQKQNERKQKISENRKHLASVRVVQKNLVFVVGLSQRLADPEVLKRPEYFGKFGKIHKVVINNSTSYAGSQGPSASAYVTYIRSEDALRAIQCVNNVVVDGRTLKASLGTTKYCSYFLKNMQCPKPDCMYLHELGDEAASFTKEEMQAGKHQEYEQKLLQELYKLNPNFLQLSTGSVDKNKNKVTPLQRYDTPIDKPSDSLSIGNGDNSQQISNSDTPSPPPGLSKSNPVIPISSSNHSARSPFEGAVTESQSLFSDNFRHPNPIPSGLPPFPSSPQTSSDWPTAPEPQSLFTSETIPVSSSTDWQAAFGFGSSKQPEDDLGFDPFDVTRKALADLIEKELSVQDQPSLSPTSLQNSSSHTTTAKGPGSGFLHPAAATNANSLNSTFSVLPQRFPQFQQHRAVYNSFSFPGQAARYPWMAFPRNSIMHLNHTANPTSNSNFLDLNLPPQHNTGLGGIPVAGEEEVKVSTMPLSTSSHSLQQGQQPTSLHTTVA
UniProt P45973, sequence (P45973 whole entry, looked up): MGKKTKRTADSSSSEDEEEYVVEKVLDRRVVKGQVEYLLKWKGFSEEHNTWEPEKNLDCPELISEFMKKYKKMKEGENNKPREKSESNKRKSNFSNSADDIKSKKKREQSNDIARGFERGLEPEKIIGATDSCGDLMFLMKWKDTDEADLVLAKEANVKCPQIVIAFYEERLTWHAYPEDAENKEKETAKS
UniProt P60033, sequence (P60033 whole entry, looked up): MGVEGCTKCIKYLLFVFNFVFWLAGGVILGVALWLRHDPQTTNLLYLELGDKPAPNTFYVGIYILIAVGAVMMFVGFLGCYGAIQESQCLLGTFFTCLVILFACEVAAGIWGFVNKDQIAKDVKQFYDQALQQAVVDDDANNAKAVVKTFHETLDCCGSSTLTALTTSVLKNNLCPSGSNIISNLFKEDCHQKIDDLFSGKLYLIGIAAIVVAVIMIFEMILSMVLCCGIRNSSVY
UniProt Q96JM3, sequence (Q96JM3 whole entry, looked up): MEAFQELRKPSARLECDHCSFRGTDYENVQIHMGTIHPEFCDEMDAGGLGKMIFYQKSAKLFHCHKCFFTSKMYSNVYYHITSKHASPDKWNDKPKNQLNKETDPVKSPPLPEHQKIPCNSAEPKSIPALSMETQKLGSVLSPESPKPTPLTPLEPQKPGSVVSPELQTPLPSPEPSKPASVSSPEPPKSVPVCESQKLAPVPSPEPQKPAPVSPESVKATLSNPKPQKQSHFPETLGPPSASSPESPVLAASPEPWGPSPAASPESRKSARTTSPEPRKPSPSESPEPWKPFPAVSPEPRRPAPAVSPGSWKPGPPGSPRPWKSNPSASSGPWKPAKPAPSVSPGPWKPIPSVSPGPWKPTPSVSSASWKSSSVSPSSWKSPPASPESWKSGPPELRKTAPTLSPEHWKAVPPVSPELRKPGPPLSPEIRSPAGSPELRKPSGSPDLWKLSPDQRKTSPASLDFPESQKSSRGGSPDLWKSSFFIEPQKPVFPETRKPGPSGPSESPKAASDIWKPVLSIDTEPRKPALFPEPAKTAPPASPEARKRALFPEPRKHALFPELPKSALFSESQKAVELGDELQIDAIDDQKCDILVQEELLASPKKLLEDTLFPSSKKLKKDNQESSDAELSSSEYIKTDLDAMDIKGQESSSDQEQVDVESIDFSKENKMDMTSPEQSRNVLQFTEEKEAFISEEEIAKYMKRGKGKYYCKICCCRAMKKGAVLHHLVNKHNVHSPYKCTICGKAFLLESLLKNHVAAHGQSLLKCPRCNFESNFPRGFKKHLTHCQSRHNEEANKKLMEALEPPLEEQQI
UniProt Q9UNS2, sequence (Q9UNS2 whole entry, looked up): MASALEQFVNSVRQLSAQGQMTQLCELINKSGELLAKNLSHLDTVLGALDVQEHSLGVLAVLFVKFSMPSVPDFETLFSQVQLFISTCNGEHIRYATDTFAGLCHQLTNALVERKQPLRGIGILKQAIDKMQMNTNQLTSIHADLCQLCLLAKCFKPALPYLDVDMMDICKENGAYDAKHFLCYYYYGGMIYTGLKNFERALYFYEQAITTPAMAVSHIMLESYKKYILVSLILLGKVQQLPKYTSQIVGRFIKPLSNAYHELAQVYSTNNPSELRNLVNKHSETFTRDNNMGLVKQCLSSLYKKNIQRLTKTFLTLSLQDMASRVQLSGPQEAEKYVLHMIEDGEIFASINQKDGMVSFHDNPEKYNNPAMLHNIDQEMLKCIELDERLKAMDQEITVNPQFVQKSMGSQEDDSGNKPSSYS
UniProt O00748, sequence (O00748 whole entry, looked up): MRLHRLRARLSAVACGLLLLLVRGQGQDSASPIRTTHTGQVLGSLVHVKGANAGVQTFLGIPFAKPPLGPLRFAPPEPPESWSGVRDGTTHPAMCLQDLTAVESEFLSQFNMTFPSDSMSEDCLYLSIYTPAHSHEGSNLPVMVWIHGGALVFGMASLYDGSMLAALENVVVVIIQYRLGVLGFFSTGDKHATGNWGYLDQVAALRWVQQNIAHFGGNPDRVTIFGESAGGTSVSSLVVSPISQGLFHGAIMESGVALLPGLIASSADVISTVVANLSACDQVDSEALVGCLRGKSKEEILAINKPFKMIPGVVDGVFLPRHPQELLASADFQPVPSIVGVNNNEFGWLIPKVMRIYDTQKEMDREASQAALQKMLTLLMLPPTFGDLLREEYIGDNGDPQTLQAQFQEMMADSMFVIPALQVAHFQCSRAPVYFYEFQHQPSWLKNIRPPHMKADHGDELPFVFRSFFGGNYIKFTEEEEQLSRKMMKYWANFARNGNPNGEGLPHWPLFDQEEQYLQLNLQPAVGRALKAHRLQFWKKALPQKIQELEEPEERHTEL
UniProt Q7KZN9, sequence (Q7KZN9 whole entry, looked up): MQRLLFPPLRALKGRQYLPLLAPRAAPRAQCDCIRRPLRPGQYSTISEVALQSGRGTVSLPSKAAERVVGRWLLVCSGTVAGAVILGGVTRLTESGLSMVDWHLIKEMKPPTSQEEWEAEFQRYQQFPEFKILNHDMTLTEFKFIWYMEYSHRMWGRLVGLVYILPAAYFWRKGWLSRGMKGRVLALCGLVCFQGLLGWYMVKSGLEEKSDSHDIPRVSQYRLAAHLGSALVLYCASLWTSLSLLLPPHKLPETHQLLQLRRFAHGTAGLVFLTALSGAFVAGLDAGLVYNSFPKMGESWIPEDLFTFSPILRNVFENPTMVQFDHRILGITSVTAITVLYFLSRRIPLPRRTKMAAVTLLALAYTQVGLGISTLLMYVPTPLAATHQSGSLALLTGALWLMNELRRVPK
UniProt Q99653, sequence (Q99653 whole entry, looked up): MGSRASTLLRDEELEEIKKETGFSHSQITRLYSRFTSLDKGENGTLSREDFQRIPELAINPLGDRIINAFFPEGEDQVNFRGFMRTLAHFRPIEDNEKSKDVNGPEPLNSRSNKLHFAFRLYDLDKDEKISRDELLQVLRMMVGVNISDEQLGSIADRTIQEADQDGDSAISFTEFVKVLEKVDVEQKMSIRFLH
UniProt P41240, sequence (P41240 whole entry, looked up): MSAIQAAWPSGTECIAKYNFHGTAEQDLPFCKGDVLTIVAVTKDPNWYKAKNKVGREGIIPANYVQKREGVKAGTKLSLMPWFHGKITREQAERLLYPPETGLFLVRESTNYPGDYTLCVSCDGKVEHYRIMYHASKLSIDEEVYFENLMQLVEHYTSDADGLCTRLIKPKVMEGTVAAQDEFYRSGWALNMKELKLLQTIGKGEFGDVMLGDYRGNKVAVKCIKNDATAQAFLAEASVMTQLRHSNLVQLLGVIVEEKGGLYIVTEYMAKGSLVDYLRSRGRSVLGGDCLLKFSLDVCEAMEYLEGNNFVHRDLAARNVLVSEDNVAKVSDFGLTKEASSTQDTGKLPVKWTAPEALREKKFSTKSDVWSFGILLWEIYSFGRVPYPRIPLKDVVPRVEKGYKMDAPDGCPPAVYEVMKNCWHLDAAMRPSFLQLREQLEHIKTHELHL
UniProt P08174, sequence (P08174 whole entry, looked up): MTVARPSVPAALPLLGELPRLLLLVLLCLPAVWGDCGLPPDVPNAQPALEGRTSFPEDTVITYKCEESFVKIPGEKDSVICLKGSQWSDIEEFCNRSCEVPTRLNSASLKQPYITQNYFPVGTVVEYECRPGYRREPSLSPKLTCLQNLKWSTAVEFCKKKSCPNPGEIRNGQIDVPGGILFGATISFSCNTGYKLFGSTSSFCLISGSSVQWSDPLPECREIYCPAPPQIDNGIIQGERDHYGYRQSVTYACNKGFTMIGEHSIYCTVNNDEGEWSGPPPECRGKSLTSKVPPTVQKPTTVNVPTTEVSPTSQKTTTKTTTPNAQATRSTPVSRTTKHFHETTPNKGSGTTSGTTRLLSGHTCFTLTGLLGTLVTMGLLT
UniProt Q8NHZ8, sequence (Q8NHZ8 whole entry, looked up): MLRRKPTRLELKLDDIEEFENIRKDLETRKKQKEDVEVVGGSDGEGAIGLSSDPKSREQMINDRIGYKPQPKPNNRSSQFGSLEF

Compound in this experiment: CS(=O)(=O)N1CCN(Cc2cc3nc(-c4cccc5[nH]ncc45)nc(N4CCOCC4)c3s2)CC1 [pictilisib]
As to the kind of experiment: log2 fold change, soluble protein after heating vs DMSO (PISA); higher = thermal stabilisation; K562 cells, 10 uM, 30 min; active = over 0.2 and 3.5 SD of the protein, either way, in both replicates (recomputed). The gist of the method: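 K562 cells at 2×10^6 cells/mL were treated for 30 min with 10 μM compound, and aliquots were heated for 3 min over 48°C-58°C before pooling. Extraction used PBS with 0.5% NP-40 at 4°C, and soluble protein was the supernatant after 21,000xg for 90 min, measured by TMTpro 16plex LC-MS/MS with channel sums equalised. Thermal stability values, relative to control samples and from duplicates, are log2 fold changes.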
Consider CHP1 (UniProt Q99653), for which the log2 fold change is 0.053 (inactive).
As for CES2 isoform 4 (UniProt O00748), the figure is 0.103 (inactive); as for CPT2 (UniProt P23786), 0.57 (inactive); as for CNN2 (UniProt Q99439), -0.054 (inactive).
For CBX5 (UniProt P45973), the log2 fold change was 0.106 (inactive).
As for CNOT4 isoform 6 (UniProt O95628), the figure is 0.036 (inactive); as for CD55 isoform 7 (UniProt P08174), 0.005 (inactive); as for CPT1A (UniProt P50416), 0.257 (inactive).
Turning to CD81 (UniProt P60033), the log2 fold change is 0.138 (inactive).
For CRK (UniProt P46108) the value was 0.043 (inactive); for CSK (UniProt P41240), 0.02 (inactive).
Take CELF2 isoform 3 (UniProt O95319): the log2 fold change was 0.051 (inactive).
As for CDK5RAP3 isoform 4 (UniProt Q96JB5), the figure is -0.015 (inactive); as for CSNK2A2 (UniProt P19784), 0.128 (inactive); as for CCZ1 (UniProt P86791), -0.047 (inactive).
As for CBR1 (UniProt P16152), the figure is -0.035 (inactive); as for CHAMP1 (UniProt Q96JM3), 0.107 (inactive); as for CHMP4C (UniProt Q96CF2), -0.005 (inactive).
On to CBS (UniProt P35520), for which the log2 fold change is 0.043 (inactive).
For COX15 (UniProt Q7KZN9) the value was 0.071 (inactive); for CDAN1 (UniProt Q8IWY9), 0.011 (inactive); for CDC26 (UniProt Q8NHZ8), -0.125 (inactive).
As to COPS3 (UniProt Q9UNS2), the log2 fold change was -0.063 (inactive).
